GBA enhancer: increases beta-glucosidase activity in Gaucher fibroblasts. L444P Gaucher fibroblasts, 4-MU-glucoside fluorescence, 3 days. P04062. 30,000 tested, 0.44% active. AID 784. activation, % at 10 µM; in the data active = activation above about 65%;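 also: 0% = vehicle wells and 100% = positive control wells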
Target sequence (P04062 whole entry L483P): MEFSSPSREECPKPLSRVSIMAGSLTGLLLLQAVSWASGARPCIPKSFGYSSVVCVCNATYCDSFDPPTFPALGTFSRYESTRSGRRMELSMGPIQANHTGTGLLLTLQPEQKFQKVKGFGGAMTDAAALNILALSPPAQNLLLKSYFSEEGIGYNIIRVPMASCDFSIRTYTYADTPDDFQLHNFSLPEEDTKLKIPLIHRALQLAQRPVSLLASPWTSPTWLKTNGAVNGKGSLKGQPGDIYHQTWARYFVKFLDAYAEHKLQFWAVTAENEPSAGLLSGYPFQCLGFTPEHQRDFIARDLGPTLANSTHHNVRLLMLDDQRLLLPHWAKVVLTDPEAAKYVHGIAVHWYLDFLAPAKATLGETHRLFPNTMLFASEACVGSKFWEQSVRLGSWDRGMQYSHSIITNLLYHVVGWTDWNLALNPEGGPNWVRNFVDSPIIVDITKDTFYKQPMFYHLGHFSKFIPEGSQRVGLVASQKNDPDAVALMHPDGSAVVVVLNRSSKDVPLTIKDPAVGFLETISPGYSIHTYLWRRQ
Numbers without * were called inactive. The full list was thinned out, with hits kept by preference.

SMILES | GBA enhancer
CCOc1ccc(OCC)c(NC(=O)CCn2c(=O)oc3ccccc32)c1 | -10
CC(C)(C)NC(=O)CSc1nnc(-c2ccco2)n1Cc1ccco1 | 78*
C=CCSC1=N/C(=C\c2ccsc2)C(=O)S1 | 402*
Cc1ccc2c(c1)N(CC(=O)O)C(=O)CO2 | -7
CCCCN(CC)S(=O)(=O)c1ccc(C(=O)Nc2nnc(CSC)o2)cc1 | 81*
Cc1ccccc1CN1CCN(CC(=O)NCc2ccc3c(c2)OCO3)C1=O | -8
COCc1nnc(NC(=O)c2ccc(S(=O)(=O)N(C)C3CCCCC3)cc2)o1 | 79*
N#Cc1cc2c(=O)n3ccccc3nc2n(CCCn2ccnc2)c1=N | -14
Cc1ccc2c(c1)C1C=CCC1C(C(=O)O)N2 (stereo not drawn) | 10
Cn1c(C(=O)NCCCN2CCCC2=O)cc2c(=O)n3ccccc3nc21 | -23
CCc1ccc(NC(=O)Cn2c(SC)nc3ccccc32)cc1 | 82*
Cc1cc(C)nc(-n2nc(C)c(C3(O)C(=O)Nc4ccccc43)c2N)n1 (stereo not drawn) | -11
O=C1CCC(=O)N1CCCCCc1nc(-c2ccccc2)no1 | -4
O=C(NCCc1cn2ccccc2n1)C1CCCCC1 | 10
Cc1cccc2cc(CN(Cc3nnnn3Cc3ccco3)C3CCCC3)c3nnnn3c12 | 2
Cc1cnc(-c2nnc(N(C)C(=O)c3ccncc3)s2)cn1 | -2
COc1ccc(C(C(=O)NC2CCCCC2)N2CCC3(CC2)OCCO3)cc1 (stereo not drawn) | 0
CN(C)S(=O)(=O)c1ccc(C(=O)Nc2ccnn2C2CCCCC2)cc1 | 2
COc1ccc(-c2csc(NCc3ccco3)n2)cc1 | -32
COC(=O)CC1Sc2ccccc2NC1=O (stereo not drawn) | -22
COc1ccc(NC(=O)c2cnc3sccn3c2=O)cc1OC | 8
Cc1cc(C)c(S(=O)(=O)N(C)CC(N)=O)c(C)c1 | -6
Clc1ccc(Br)cc1-c1nc(-c2cccnc2)no1 | 11
O=C(CCCN1Cc2ccccc2C1)c1ccc(F)cc1 | 19
CCCCCCn1c(CN2CCCCC2CC)nc2c1c(=O)n(C)c(=O)n2C (stereo not drawn) | -19
SMILES | GBA enhancer
CN(Cc1cccs1)S(=O)(=O)c1cccs1 | -15
O=C1c2ccccc2C(=O)N1CCCc1nc(-c2ccccn2)no1 | -4
CC(C)CCNC(=O)CN(C)S(=O)(=O)c1cccc2nsnc12 | 0
CC(C)CC1N=C2c3ccccc3N=C(SCc3cc(=O)n4ccccc4n3)N2C1=O (stereo not drawn) | 4
CC(C)C(=O)Nc1cccc(NC(=O)CCN2C(=O)c3ccccc3S2(=O)=O)c1 | 3
Cc1cccc(OC(C)C(=O)N(Cc2cccs2)C2CCS(=O)(=O)C2)c1C (stereo not drawn) | 6
Nc1nonc1-c1noc(CCCCCN2C(=O)c3ccccc3C2=O)n1 | 479*
CC1(C)CC(=O)N(CC(=O)O)c2ccccc2S1 | 88*
O=C(Cn1cnc2c(nnn2Cc2ccc(F)cc2)c1=O)N1CCCc2ccccc21 | -13
CCCCN1C(=O)C2C(C(=O)Nc3cccc(OC)c3)C3C=CC2(O3)C1C(=O)NC1CCCCC1C (stereo not drawn) | -3
Cc1ccc(C)c(N(C)S(=O)(=O)c2cccc3nsnc23)c1 | 77*
CCCCn1c2nc3ccccc3nc2c2c(=O)n(C(C)CC)cnc21 (stereo not drawn) | 34
CCOc1ccccc1-n1c(SCC(=O)N2CCOCC2)nnc1-c1ccccn1 | -4
Nc1ncc(Br)cc1S(=O)(=O)NCCC(=O)N1CCN(c2ncccn2)CC1 | -59
COc1ccc2cc(CN(CC3COCCO3)S(=O)(=O)c3ccc(Cl)cc3)c(=O)[nH]c2c1 (stereo not drawn) | -1
Cc1ccc2c(c1)[C@H]1OCC[C@H]1[C@@H](c1ccncc1)N2 | 72*
CCC(Sc1nc(C)cc(=O)[nH]1)C(=O)Nc1nnc(C)s1 (stereo not drawn) | -21

Compound activity (PubChem)
